# High-throughput results: PubChem BioAssay, several laboratories
# Rows were chosen to be rich in hits. Some 2.4% of all compounds tested hit in one or more screens of this group.
# TLR9-MyD88 inh: inhibitors of human TLR9-MyD88 binding | Q9NR96+Q99836 | CHO BLA complementation TLR9-MyD88, CCF4 FRET ratio | inhibition, % at 4.98 µM | 340,000 tested, 0.21% active | AID 504734;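 active = inhibition above the mean over all tested compounds plus 3 SD, cut at about 21% in these data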
# HSF1 inh: HSF1 inhibition; NIH3T3-HGL HSE-luciferase, MG132-induced, luminescence 8 h; active compounds read low; activity change, negative = inhibition, % at 7.5 µM (by protocol); 300,000 tested, 0.77% active;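 active = more than half of replicate wells show activity change below -50%, luminescence cut by over half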;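 note: luciferase reports HSF-1 transcriptional activity via heat shock element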
# HSF-1 act: increases HSF-1 driven luciferase reporter signal; NIH3T3-HGL HSF-1 luciferase reporter, MG132, 8 h; 100% = twice DMSO control signal; 300,000 tested, 1.7% active; activation, % at 9 µM;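 active = mean replicate activation of at least 50% with a set share of replicates each reaching 50%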
# TLR4 MyD88 comp: inhibitors of human TLR4-MyD88 binding; HeLa CL3-4 TLR4/MyD88 BLA complementation, FRET ratio; O00206+Q99836; inhibition, % at 8.4 µM; 200,000 tested, 0.18% active; in the data active = inhibition above about 25%
# NOD2-RIPK2 inh: NOD2-RIPK2 protein interaction inhibition | O43353 | CHO BLA complementation NOD2-RIPK2, CCF4 ratio | inhibition, % at 4.98 µM | 360,000 tested, 0.38% active | AID 624267; in the data active = inhibition above about 21%
# Target sequence (O43353 whole entry, looked up): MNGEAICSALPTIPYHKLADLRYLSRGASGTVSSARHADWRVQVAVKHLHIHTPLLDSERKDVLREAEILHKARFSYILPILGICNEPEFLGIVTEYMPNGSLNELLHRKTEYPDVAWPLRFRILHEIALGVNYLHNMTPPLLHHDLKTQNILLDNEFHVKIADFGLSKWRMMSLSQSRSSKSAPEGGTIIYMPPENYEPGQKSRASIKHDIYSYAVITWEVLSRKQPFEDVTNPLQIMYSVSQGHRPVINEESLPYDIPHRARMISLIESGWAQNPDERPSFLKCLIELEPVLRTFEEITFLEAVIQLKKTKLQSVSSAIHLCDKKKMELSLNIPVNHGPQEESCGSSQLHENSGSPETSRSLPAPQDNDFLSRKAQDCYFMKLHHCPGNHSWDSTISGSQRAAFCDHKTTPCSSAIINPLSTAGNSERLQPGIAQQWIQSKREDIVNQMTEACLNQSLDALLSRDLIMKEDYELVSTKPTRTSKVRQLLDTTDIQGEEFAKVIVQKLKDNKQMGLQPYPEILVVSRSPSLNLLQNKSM
# Numbers stand for hits; 0 = inactive; ? = inconclusive; - = no result given.
SMILES,TLR9-MyD88 inh,HSF1 inh,HSF-1 act,TLR4 MyD88 comp,NOD2-RIPK2 inh
COc1ccc(N2C(=O)/C(=C\c3ccco3)N=C2SCC(=O)NC(C)(C)C)cc1Cl,0,0,?,0,0
COc1ccc(CCN=C(NS(=O)(=O)c2ccccc2)c2ccccc2)cc1OC,0,0,58.8,0,0
Cc1ccc(/C=c2\s/c(=C(/C#N)C(=O)N3CCCC3)n(Cc3ccco3)c2=O)s1,0,0,90,0,0
Cc1ccc(NCC(=O)N/N=C\C(Br)=C\c2ccccc2)cc1,0,0,145.3,0,0
Nc1nc2c(ncn2[C@@H]2O[C@H](CNS(=O)(=O)c3cccnc3)[C@@H](O)[C@H]2O)c(=O)[nH]1,-,-,-,-,0
CCN(CC)CCn1nc2c3c(cccc3c1=O)-c1ccccc1-2,0,0,173,0,0
CC1(C)Cc2c(C#N)c(NCCO)nc(-c3ccco3)c2CO1,-,-52.3,0,-,0
CCC(CC)C(=O)N(C)c1c(C)nc2c(OCc3ccccc3C(=O)OC)cccn12,-,-,-,-,0
O=c1c2ccccc2oc2ccc(C#CC3(O)CCCCC3)cc12,0,-86,0,-,0
Cc1cccc(NC(=O)CSc2nc3c([nH]c4ccccc43)c(=O)n2C)c1,0,0,0,0,0
O=[N+]([O-])c1cccc(N/N=C/c2cccc(O)c2O)c1,0,0,64.8,0,0
S=C(NCc1ccco1)Nc1ccc(Br)cc1Cl,-,0,199,0,0
Cc1cc(-c2csc(Nc3ccccn3)n2)ccc1F,0,0,80,-,0
CCCn1c(=O)[nH]c(=O)c2c1nc(-c1ccc(OC(F)F)c(OC)c1)n2CCOC,0,0,0,0,0
C/C(N)=C(/C#N)C(=O)CSc1nnc(-c2ccccc2Br)o1,0,0,115,0,0
O=c1ccc2ccc(OCc3ccccc3)cc2o1,0,0,59.0,-,0
CCC(NC(=O)/C(=C\c1ccc2c(c1)OCO2)NC(C)=O)C(=O)O (centres undefined),0,0,59,0,0
Cc1nn2c(CN(C(=O)CN3CCOCC3)c3ccccc3)nnc2c2ccccc12,0,-56,0,0,0
O=c1oc(-c2ccccc2)c(-c2ccccc2)c2ccccc12,0,-,-,-,0
CSc1ncccc1C(=O)OCC(=O)c1ccc(Br)s1,0,0,0,0,0
COc1ccccc1CNC(=O)CCN1C(=O)c2ccccc2C1=O,0,0,0,-,0
COc1cc2nc(NC(=O)c3ccc(Cl)cc3)sc(=O)c2cc1OC,0,0,57,-,0
Cc1ccc([N+](=O)[O-])cc1S(=O)(=O)Nc1ccc(C(=O)NCC2CCCO2)cc1 (centres undefined),0,-,-,-,0
COC(=O)c1[nH]c2ccc(Br)cc2c1NC(=O)CN1CCCc2ccccc21,0,0,57,0,0
Cc1ccc(NC(=O)c2ccc3nccnc3c2)c(C)c1,0,0,0,-,0
SMILES,TLR9-MyD88 inh,HSF1 inh,HSF-1 act,TLR4 MyD88 comp,NOD2-RIPK2 inh
O=C(NCc1ccccc1)c1cc(C2COCCN2C(=O)C/C=C/c2ccccc2)on1 (centres undefined),-,-,-,-,0
CCOc1ccc(C(=O)N2CCN(S(=O)(=O)c3cccs3)CC2)c(OCC)c1,0,0,54.3,-,0
CC1CCc2nc(NC(=O)C3COc4ccccc4O3)sc2C1 (centres undefined),0,-70.7,0,0,0
Cc1ccc(NC(=O)Nc2cccs2)c(Cl)c1,0,0,0,0,0
CN(Cc1ccco1)S(=O)(=O)c1nnc(NC(=O)c2ccccc2Cl)s1,0,0,0,-,0
N/C(=N\c1nc2c(c(=O)[nH]1)CCC2)Nc1ccccc1C(F)(F)F,0,0,56,0,0
OCCCc1nc2ccccc2n1CCc1ccccc1,0,0,0,0,0
COc1ccc(CCc2ccc3ccccc3n2)cc1,0,-,-,-,0
c1ccc(-c2ncc(-c3ccn[nH]3)s2)cc1,0,0,52.6,0,0
O=[N+]([O-])c1ccc(/C=[N+](\[O-])[C@@H]2CCCC[C@@H]2/[N+]([O-])=C/c2ccc([N+](=O)[O-])o2)o1,0,0,71,-,0
Cc1c(C(=O)Nc2ccc3c(c2)CCC3)cccc1[N+](=O)[O-],0,0,57.4,0,0
O=C(O)c1ccccc1S(=O)(=O)CC(=O)N1CCCCC1,0,0,0,-,0
CC(=O)N1CCc2cc(S(=O)(=O)CCC(=O)NCCc3ccc(Cl)cc3)ccc21,0,0,0,-,0
O=C(Nc1ccccc1)C1=C(O)CC(c2ccoc2)CC1=Nc1ccccc1 (centres undefined),0,0,86,0,0
O=C(/C=C/c1ccccc1)NC(=S)Nc1ccccc1O,0,0,59,-,0
COc1ccc(/C=C(\C#N)c2nc3ccccc3[nH]2)cc1O,0,0,85,-,0
CCN(CCCNC(=O)C1CCC(=O)N1Cc1ccccc1Cl)c1cccc(C)c1 (centres undefined),0,0,77,0,0
Cc1csc(NC(=O)c2cc3c(s2)CCC3)n1,0,0,54,0,0
O=C(/C=C/c1ccc(S(=O)(=O)N2CCOCC2)cc1)NC(=S)Nc1ccc(N2CCOCC2)cc1,0,0,0,0,0
COc1cccc(CN2CCc3[nH]c(=S)[nH]c(=O)c3C2)c1,0,0,0,-,0
CC(C)[C@H](NC(=O)c1ccc(F)cc1)C(=O)N(C)Cc1cccs1,0,-,-,-,0
O=C(CSc1nccn1Cc1ccco1)Nc1ccc(F)cc1,0,0,0,-,0
CCN(CCCNC(=O)C1CCC(=O)N1Cc1ccc(C)cc1)c1cccc(C)c1 (centres undefined),0,0,85.1,0,0
N#C/C(=C\c1c(Cl)cccc1Cl)c1nc2ccccc2[nH]1,0,0,0,-,0
O=S(=O)(Nc1cccc(-n2cnnn2)c1)c1cccc(Cl)c1,0,0,0,-,0
SMILES,TLR9-MyD88 inh,HSF1 inh,HSF-1 act,TLR4 MyD88 comp,NOD2-RIPK2 inh
O=C(/C=C/c1ccccc1)NC(=S)Nc1ccc(CN2CCOCC2)cc1,0,0,73,0,0
Cc1ccc(NNC(=O)c2ccno2)c(C)c1,0,0,68.4,-,0
Cc1nc2ccc(S(=O)(=O)NC(C(=O)NCc3cccs3)C(C)C)cc2s1 (centres undefined),0,-81,0,0,0
COc1ccccc1C(=O)N/C(=C\c1cn(S(=O)(=O)N(C)C)c2ccccc12)C(=O)N1CCN(C)CC1,0,-,-,-,0
Cc1cc(C)cc(NC(=O)N2CCN(Cc3ccc4c(c3)OCO4)CC2)c1,0,-57.8,0,-,0
COC(=O)c1cn(NC(=O)CCC2CCCC2)c(=O)c2ccccc12,0,-77,0,0,0
COc1ccc2c(c1)c(C(=O)CN1CCOCC1)c(C)n2C,0,0,0,0,0
COc1ccc(NC(=O)c2cccc(OS(=O)(=O)N(C)C)c2)cc1,0,0,54,0,0
Cc1ccc(NC(=O)NC(=O)CN2CCC(C(N)=O)CC2)c(C)c1,0,-,-,-,0
CC(C)(C)OC(=O)N[C@@H](Cc1ccccc1)c1nnc(S(=O)(=O)Cc2cccc(F)c2)o1,-,0,0,0,-
Cc1ccc(NC(=O)Nc2cccc3ccccc23)cc1,0,0,0,-,0
CC(=O)N/C(=C/c1ccc2c(c1)OCO2)C(=O)O,0,0,0,0,0
